T cruzi growth = T. cruzi proliferation inhibition; T. cruzi beta-gal in NIH3T3, GalScreen luminescence, 90 h; inhibition, % at 8.34 µM; 77,000 tested, 5.9% active; AID 624255;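 active = mean inhibition above about 93%, with at least 55% of replicates each passing it, limit read from the data, passing the limit was not always enough; inconclusive = only one of those two conditions holds; inactive = neither condition holds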
Pf Dd2 inh = P. falciparum Dd2 growth inhibition. SYBR Green, 72 h; active compounds read low. activity change, % at 10 µM. 94,000 tested, 2.3% active. AID 1159554; in the data active = activity change below about -80%; inconclusive = no clear call, values can overlap the other calls
C diff growth = blocks growth of Clostridium difficile; Clostridium difficile clinical isolate growth, OD600, 24 h; active compounds read low; growth activity, negative = inhibition, % at 16 µg/mL (by protocol); 86,000 tested, 0.25% active;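 active = mean growth activity at or below -80% and every replicate also at or below -80%; inconclusive = mean at or below -80% but some replicate above -80%; inactive = mean growth activity above -80%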
Hits are given with their value; n = inactive; u = inconclusive; x = no result shown. In the library only some 6.7% were active in any assay of this set; here they are far more common.

SMILES	T cruzi growth	Pf Dd2 inh	C diff growth
C[C@@H]1CN([C@H](C)CO)C(=O)c2cc(NC(=O)CCCCCC(=O)Nc3ccccc3N)ccc2O[C@@H]1CN(C)Cc1ccc(Oc2ccccc2)cc1	x	n	n
CC(C)CC#Cc1ccc2c(c1)O[C@H](CN(C)C(=O)CN(C)C)[C@@H](C)CN([C@@H](C)CO)S2(=O)=O	n	n	n
COc1ccc(C#Cc2ccc3c(c2)[C@@H]2[C@@H](CCN2C(=O)C2CCCC2)[C@@H](CO)N3)cc1	x	u	n
Cc1ccc(S(=O)(=O)N[C@H]2CC[C@H](CCn3cc(C4CCCC4)nn3)O[C@@H]2CO)cc1	x	n	n
CCCN(C)C[C@@H]1OCCCC[C@H](C)Oc2ccc(NC(=O)Nc3ccc4c(c3)OCO4)cc2C(=O)N([C@H](C)CO)C[C@@H]1C	n	-88	n
C[C@@H]1CN([C@H](C)CO)C(=O)c2cc(C#Cc3cccc(F)c3)cnc2O[C@@H]1CN(C)C(=O)C1CCC1	n	n	n
Cc1noc(C)c1NC(=O)Nc1ccc2c(c1)C(=O)N([C@@H](C)CO)C[C@@H](C)[C@@H](CN(C)S(=O)(=O)c1cn(C)cn1)O2	n	n	n
COc1ccc(COC[C@@]23Oc4ccccc4[C@@H](NC(=O)N2C)[C@H]3COC(=O)c2ccc([N+](=O)[O-])cc2)cc1	x	x	n
C/C=C/c1cnc2c(c1)C(=O)N([C@H](C)CO)C[C@H](C)[C@@H](CN(C)Cc1ccccc1F)O2	x	n	n
COc1ccc(NC(=O)N(C)C[C@H]2OCCCC[C@@H](C)Oc3ccc(NS(=O)(=O)c4c(C)noc4C)cc3C(=O)N([C@H](C)CO)C[C@H]2C)cc1	n	n	n
C[C@@H]1CCCCO[C@H](CN(C)Cc2ccc(C(=O)Nc3ccccc3N)cc2)[C@@H](C)CN([C@@H](C)CO)C(=O)c2cc(NS(=O)(=O)c3ccc(Cl)cc3)ccc2O1	n	-84.9	n
CC=Cc1ccc2n(c1=O)C[C@@H]1[C@@H](CO)[C@H](C(=O)NCCC)[C@H]2N1CC1CCOCC1 (mixture of isomers)	n	n	n
CO[C@@H]1CN(C)C(=O)c2cc(NC(=O)C3CC3)ccc2OC[C@H](C)N(Cc2cncnc2)C[C@H]1C	n	n	n
COc1ccc2c3c([nH]c2c1)[C@H](CO)N(C(=O)Nc1ccc(F)cc1)CC31CCN(C(=O)Cc2ccncc2)CC1	x	-83.5	n
COc1ccc(S(=O)(=O)N2CCC3(CC2)CN(Cc2ccncc2)[C@H](CO)c2[nH]c4cc(OC)ccc4c23)cc1	x	-88	n
C[C@H](CO)N1C[C@H](C)[C@@H](CN(C)Cc2ccc(Oc3ccccc3)cc2)Oc2ccc(NC(=O)Cc3cn(C)c4ccccc34)cc2C1=O	n	-84	n
COc1ccc(-c2ccccc2[C@H]2[C@@H](C#N)N(C(=O)C3CCC3)[C@H]2CO)cc1	x	n	n
C[C@@H]1CN([C@@H](C)CO)C(=O)c2cccc(NS(=O)(=O)c3ccc(Cl)cc3)c2O[C@H]1CN(C)Cc1ccc(C(=O)Nc2ccccc2N)cc1	x	n	n
C[C@@H]1CCCCO[C@H](CN(C)CC2CC2)[C@H](C)CN([C@H](C)CO)C(=O)c2cc(NC(=O)Nc3ccc(C(F)(F)F)cc3)ccc2O1	n	-82	n
CC(=O)N(C)C[C@@H]1OCc2ccccc2-c2c(n(C)c3ccccc23)C(=O)N([C@@H](C)CO)C[C@H]1C	n	n	x
C[C@H](CO)N1C[C@H](C)[C@H](CN(C)C(=O)c2ccccc2)Oc2cc(-c3cccc(C#N)c3)ccc2S1(=O)=O	n	n	n
COc1ccc(S(=O)(=O)N(C)C[C@H]2OCCCC[C@H](C)Oc3ccc(NS(=O)(=O)c4ccc(C)cc4)cc3C(=O)N([C@@H](C)CO)C[C@H]2C)cc1	n	-82.3	n
CO[C@@H]1CN(C)C(=O)c2ccc(NC(=O)Cc3ccccc3)cc2OC[C@@H](C)N(C(C)=O)C[C@@H]1C	n	n	x
OC[C@@H]1[C@@H](c2ccc(C#Cc3ccccc3F)cc2)[C@@H]2CN(Cc3cncnc3)CCCCN12	n	n	n
O=S(=O)(c1ccc(F)cc1)N1CCCCN2[C@H](CO)[C@@H](c3ccc(C#CC4CC4)cc3)[C@H]2C1	n	n	n
SMILES	T cruzi growth	Pf Dd2 inh	C diff growth
O=C(C[C@@H]1CC[C@H]2[C@@H](COC[C@@H](O)CN2C(=O)c2ccccc2)O1)Nc1ccc(-c2ccccc2)cc1	n	n	n
COc1ccc(CN(C)C[C@@H]2OCCCC[C@H](C)Oc3ccc(NC(=O)Nc4ccc(C(F)(F)F)cc4)cc3C(=O)N([C@H](C)CO)C[C@H]2C)cc1	n	n	-96.4
C[C@H](CO)N1C[C@H](C)[C@@H](CN(C)Cc2ccc(-c3ccccc3)cc2)Oc2c(NC(=O)c3ccc(-c4nccs4)cc3)cccc2C1=O	n	-86	n
C[C@H]1CN([C@@H](C)CO)C(=O)Cc2cc(NC(=O)C3CCCCC3)ccc2O[C@@H]1CN(C)Cc1ccc(C(=O)Nc2ccccc2N)cc1	x	-88	n
Cc1ccccc1S(=O)(=O)N1[C@H](C#N)[C@@H](c2ccc(C#CC3CC3)cc2)[C@@H]1CO	n	-85	n
C[C@H](CO)N1C[C@H](C)[C@H](CN(C)C(=O)C2CCCCC2)Oc2cc(C3=CCCC3)ccc2S1(=O)=O	n	n	n
CO[C@@H]1CN(C)C(=O)c2ccc(NC(=O)c3ccc(-c4ccccc4)cc3)cc2OC[C@@H](C)NC[C@H]1C	x	-87	n
C/C=C/c1ccc(C2[C@H]3CNC[C@@H]2N3Cc2ccc3c(c2)OCO3)cc1 (stereo partly drawn)	x	n	n
C[C@@H]1CN([C@H](C)CO)C(=O)c2cccc(NC(=O)Nc3ccc(C(F)(F)F)cc3)c2O[C@H]1CN(C)Cc1ccccc1	n	n	n
C[C@H]1CCCCO[C@@H](CN(C)C(=O)Nc2ccc(C(F)(F)F)cc2)[C@@H](C)CN([C@@H](C)CO)C(=O)c2cc(NS(=O)(=O)c3ccc(Cl)cc3)ccc2O1	n	n	n
COCC(=O)N1C[C@@H](C)[C@H](OC)CN(C)C(=O)c2cc(NC(=O)c3ccccc3)ccc2OC[C@H]1C	x	n	x
CO[C@@H]1CN(C)C(=O)c2ccc(NC(=O)c3nc4ccccc4s3)cc2OC[C@@H](C)N(Cc2cncnc2)C[C@H]1C	x	n	x
CCC(=O)N1CC2(C1)CN(Cc1ccccc1Cl)[C@H](CO)c1[nH]c3cc(OC)ccc3c12	x	-85	n
C[C@@H]1CCCCO[C@H](CN(C)CC2CCCCC2)[C@H](C)CN([C@@H](C)CO)C(=O)c2cc(NC(=O)Nc3cccc4ccccc34)ccc2O1	n	-88	n
COc1ccc(NC(=O)N2CCCCN3[C@@H](CO)[C@@H](c4ccc(-c5ccccc5F)cc4)[C@@H]3C2)cc1	n	n	n
COCC(=O)N1CC[C@H]2[C@@H]1c1cc(-c3ccccc3)ccc1N(C)[C@H]2CO	n	n	n
Cc1ccc(S(=O)(=O)N2C[C@@H](O)COC[C@H]3O[C@H](CC(=O)N[C@H]4CCN(Cc5ccccc5)C4)CC[C@@H]32)cc1	n	n	x
Cc1noc(C)c1S(=O)(=O)N(C)C[C@@H]1OCCCC[C@@H](C)Oc2ccc(NC(=O)Nc3ccc(F)cc3)cc2C(=O)N([C@H](C)CO)C[C@H]1C	n	n	n
